Source: PubChem BioAssay
UGM FP inh – Mtb UDP-galactopyranose mutase inhibition; inhibition, % at 10 µM; P9WIQ1; purified UGM, fluorescence polarization probe displacement; 0.06% of 320,000 active; in the data active = inhibition above about 10%, passing the limit was not always enough
PriA SSB inh – blocks PriA binding to SSB C-terminal tail; AlphaScreen SSBct-PriA binding, biotinylated peptide; inhibition, % at 33 µM; 0.6% of 430,000 active; AID 1272365; in the data active = inhibition mostly above about 37%, no sharp cut-off; inactive = mostly below about 20%;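 also: plate controls were negative control peptide for no effect and reference peptide for full effect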
Rv3671c inh – inhibitors of M. tuberculosis serine protease Rv3671c; P9WHR9; inhibition, % at 5.96 µM; 0.048% of 320,000 active; in the data active = inhibition above about 38%;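 also: extracellular domain of Rv3671c used as enzyme; 0% = enzyme with DMSO and 100% = no enzyme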
Target sequence (P9WHR9 whole entry, looked up, the tested form may be a part): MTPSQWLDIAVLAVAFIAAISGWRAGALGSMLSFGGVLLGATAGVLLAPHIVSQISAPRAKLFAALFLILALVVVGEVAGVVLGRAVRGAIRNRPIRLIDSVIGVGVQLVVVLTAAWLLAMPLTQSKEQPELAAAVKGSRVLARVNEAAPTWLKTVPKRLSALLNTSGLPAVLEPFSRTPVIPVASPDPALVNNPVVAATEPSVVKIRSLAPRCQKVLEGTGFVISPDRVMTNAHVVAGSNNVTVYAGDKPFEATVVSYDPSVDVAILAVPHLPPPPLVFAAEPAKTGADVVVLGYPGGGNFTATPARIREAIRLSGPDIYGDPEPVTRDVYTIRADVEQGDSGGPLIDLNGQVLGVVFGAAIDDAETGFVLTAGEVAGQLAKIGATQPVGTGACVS
Mtb bLac sens – beta-lactam sensitization of Mtb H37Rv; inhibition, % at 25 µM; 0.27% of 330,000 active; M. tuberculosis H37Rv growth with meropenem, percent inhibition; AID 434955; call rule not given here;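 also: growth measured after seven days incubation then overnight dye step; 0% = bacteria only wells and 100% = bacteria with antibiotic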
GDH-TPI inh – GDH-TPI coupled enzyme inhibition counter-screen; AID 588335; inhibition, % at 4.8 µM; 1.2% of 360,000 active; GDH-TPI coupled enzyme counterscreen, NADH absorbance; in the data active = inhibition above about 30%;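 also: 0% = DMSO wells and 100% = wells lacking the enzyme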
FBA Mtb inh – inhibits M. tuberculosis FBA enzyme | purified M. tuberculosis FBA, fluorescence read-out | inhibition, % at 1 µM | 2.3% of 360,000 active | AID 588726; in the data active = inhibition above about 27%;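 also: 0% = vehicle and 100% = reference inhibitor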
Numbers without * were called inactive; · = no result given; + = active, no number. In the library only some 3.2% were active in any assay of this set; here they are far more common.

SMILES | UGM FP inh | PriA SSB inh | Rv3671c inh | Mtb bLac sens | GDH-TPI inh | FBA Mtb inh
COc1ccc2nc3ccccc3[n+]([O-])c2c1 | · | -10.4 | · | · | 14.9 | 4.2
O=C(O)c1ccc2c(c1)C(=O)N(c1ncccn1)C2=O | 0.2 | -10.8 | -5.0 | 3.3 | -0.4 | 0.4
O=C(CN1C(=O)S/C(=C\c2cccs2)C1=O)Nc1ccc(O)c(C(=O)O)c1 | 4.6 | 12.9 | -2.1 | -0.7 | 37.8* | -0.4
CCN(C(=O)CN1C(=O)S/C(=C\c2ccc(Cl)cc2)C1=O)C1CCS(=O)(=O)C1 (stereo not given) | 1.9 | -2.1 | -4.5 | 7.0 | 33.9* | -0.4
CC(C)Cn1c(-c2ccc(C#N)cc2)nc2c1c(=O)[nH]c(=O)n2CC(C)C | 0.2 | 2.8 | -0.5 | -6.2 | 9.7 | +
O=C(Oc1ccc2ccc(=O)oc2c1)c1ccco1 | 0.5 | 8.4 | -0.9 | -6.4 | 4.2 | +
CCCc1cc(=O)n2[nH]c(SCc3ccc(Cl)cc3)nc2n1 | 0.9 | 1.2 | -3.7 | -6.3 | 4.1 | 3.6
O=C(CCc1ccccc1Br)NCC(O)C1CCCCC1 (stereo not given) | · | -14.0 | · | · | · | ·
COc1ccc(OC)c2sc(N(CCN(C)C)C(=O)c3ccc4ccccc4c3)nc12 | 0.1 | 54.0* | 4.8 | 7.4 | 4.5 | 0.3
Cn1cccc1CN(Cc1cccs1)C(=O)c1cc(-c2ccc(F)cc2)nn1C | · | 18.0 | · | · | · | ·
COc1ccc(/C=C\C(=O)NCC(=O)N/N=C/c2ccc(O)cc2O)cc1 | 5.9 | · | 5.5 | 10.1 | 67.5* | 5.5
Cc1ccc(-c2cc(C(=O)O)c3ccccc3n2)s1 | -1.5 | -1.4 | · | 6.1 | 15.2 | +
C=CCn1c(=NC(=O)c2cccc(N3C(=O)CCC3=O)c2)sc2cccc(OC)c21 | -1.0 | -3.3 | -10.6 | -5.3 | 41.6* | 3.1
COc1ccc(-c2ccnc3ncnn23)cc1 | 1.6 | -7.7 | 17.6 | -0.2 | 13.3 | +
O=C(NCCCn1ccnc1)C(=O)NCC1OCCN1S(=O)(=O)c1ccccc1 (stereo not given) | 2.4 | 42.7* | -0.7 | 3.0 | 8.7 | 1.2
Cc1cc(C)n2c(nc3ccccc32)c1C(=O)NN | -5.3 | -15.4 | 6.4 | -11.6 | 21.4 | 17.7
COc1cccc2[nH]c3c(=O)[nH]cnc3c12 | -0.7 | -9.7 | · | 1.4 | 10.2 | 132.6*
O=C(Nc1nc(-c2ccccn2)cs1)c1cc(Cl)ccn1 | · | 99.0* | · | · | · | ·
COc1ccc(C=NNC(=O)c2ccc(NC(=O)c3cccc([N+](=O)[O-])c3)cc2)c(OC)c1 | · | 5.2 | · | · | · | ·
COc1ccccc1OCC#CCNS(=O)(=O)c1ccc(C)c(C)c1 | · | -18.0 | · | · | · | ·
Cc1cccc(NC(=O)Cn2cc(S(=O)(=O)c3ccc(F)cc3)c3ccccc32)n1 | · | -5.0 | · | · | · | ·
Fc1ccccc1CSc1nnc(-c2cnccn2)n1Cc1ccco1 | 0.1 | -8.2 | -3.7 | -3.1 | -0.4 | -2.3
O=C(NCc1cccc(F)c1)c1cccc2c1C(=O)c1ccc(N3CCC(Cc4ccccc4)CC3)cc1S2(=O)=O | 22.0* | -35.7 | -24.9 | -2.7 | 5.1 | -0.5
Cn1c(=O)c2[nH]c(NN=Cc3cccc(Br)c3)nc2n(C)c1=O | · | -4.4 | · | · | 36.8* | -2.7
Cn1nc(C(=O)N2CCC(Cc3ccccc3)CC2)ccc1=O | · | -14.0 | · | · | · | ·
SMILES | UGM FP inh | PriA SSB inh | Rv3671c inh | Mtb bLac sens | GDH-TPI inh | FBA Mtb inh
CCOc1ccc(C=NN(C)c2ccccc2)cc1OC | · | 39.1* | · | · | · | ·
Cc1csc(C(=O)N2CCCC2CS(=O)(=O)c2ccccc2)c1 (stereo not given) | · | -5.0 | · | · | · | ·
CS(=O)(=O)c1ccc(-c2cccc(NC(=O)c3cccc(C(F)(F)F)c3)c2)nn1 | · | 13.0 | · | · | · | ·
COc1ccc(-c2oc3ncnc(NCCN4CCOCC4)c3c2-c2ccc(OC)cc2)cc1 | -1.0 | -13.1 | -3.8 | -2.8 | 11.7 | 12.2
COc1ccc(/C=C/C(=O)c2c(O)ccc3c(C)cc(=O)oc23)cc1 | -2.2 | -14.4 | -0.8 | 75.3 | 37.5* | -1.6
CC(C)(NO)/C(=N\O)c1ccccc1 | 1.0 | · | -2.5 | 9.2 | -6.0 | 53.8*
CN(CCCNC(=O)c1cc2c(Cl)nc3ccccc3c2s1)Cc1ccccc1 | -0.1 | 4.9 | -5.9 | 99.1 | 6.1 | -3.1
CC1(C(=O)NCCc2ccccc2)Cc2c(-c3ccccc3)ccnc2O1 (stereo not given) | · | · | · | · | 5.3 | 5.3
CCC(CC)C(=O)Nc1ccc(-c2cn3cccnc3n2)cc1 | -2.2 | -0.9 | -3.0 | 3.9 | 24.8 | +
N#CC(C(=NS(=O)(=O)c1cccs1)c1ccccc1)c1nc2ccccc2[nH]1 (stereo not given) | · | -6.2 | · | · | · | ·
C=C(C)Cn1c2ccc(NC(=O)NCc3ccccc3)cc2c(=O)n1C | · | · | · | · | -10.7 | 166.2*
O=[N+]([O-])c1cccnc1Sc1ccc(Cl)cc1 | 2.2 | 52.4* | 2.3 | -3.8 | 6.9 | 3.1
COc1ccc2cc3cc(C(=O)Nc4ccc5c(c4)OCCO5)oc3nc2c1 | 3.1 | 5.6 | -6.4 | -5.5 | 43.0* | 3.7
CCOC(=O)/C(C#N)=C1\CC2CCC1(C)C2(C)C (stereo not given) | 13.1* | -4.0 | 0.7 | -2.9 | 1.2 | 5.1
